Drawing on PubChem BioAssay, this text covers composite z-score and z-score for 6 molecules.

Experiment [1] can be described thus: binders of probe aFSTL3 on microarray, primary screen, stem cell growth factor project, biochemical, small-molecule microarray, fluorescence 635/667 (AID 1064).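 Further: measures binding of the biotinylated anti-FSTL3 antibody to printed compounds.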 The settings on record: higher = more signal.
A short description of experiment [2]: binders from COS7 lysate, DM2A8 probe, primary screen, torsin A project, cell lysate, small-molecule microarray, fluorescence 635/667 (AID 1065). Particulars: higher = more signal, COS7 lysate expressing mutant human TOR1A.
A short description of experiment [3]: binders of probe aFGF2 on microarray, primary screen, stem cell growth factor project, biochemical, small-molecule microarray, fluorescence 635/667 (AID 1067).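 Further: measures binding of biotinylated aFGF2 protein to printed compounds on slides; z-score merges feature fluorescence and signal-to-noise across triplicate slides.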 The settings on record: higher = more signal.
Experiment [4] in a line: binders of probe aFGF10 on microarray, primary screen, stem cell growth factor project, biochemical, small-molecule microarray, fluorescence 635/667 (AID 1071).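 Further: score merges 667 nm spot intensity and signal to noise from triplicate slides.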 Particulars: higher = more signal.
In experiment [5] the target is Neurogenic locus notch homolog protein 2 (Homo sapiens) (UniProt Q04721). Description: Notch2 binders on small-molecule microarrays, primary screen, biochemical, small-molecule microarray, 635 nm fluorescence, stem cell growth factors (AID 1073). The settings on record: Notch2 binding, higher = more signal.
Experiment [6] concerns the target Pro-neuregulin-1, membrane-bound isoform (Homo sapiens) (UniProt Q02297). Description: NRG1 binders on small-molecule microarrays, primary screen, psychiatric disease protein project, biochemical, small-molecule microarray, fluorescence 635/667 (AID 1075).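 Further: score combines 667 nm spot fluorescence with signal to noise.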 Particulars: NRG1 binding, 635 nm fluorescence, higher = more signal.
Experiment [7] has as its system Neuregulin-1 EGF-like domain. Description: binders of neuregulin-1 EGF-like domain, primary screen, biochemical, small-molecule microarray, 635 nm fluorescence (AID 1081).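 Further: binding of the protein to compounds printed on small-molecule microarray slides.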 Particulars: small-molecule microarray binding, higher = more signal.
Experiment [8] in a line: FRG1 promoter luciferase signal modulators, primary screen, FRG1 inhibition for FSHD, cell-based, C2C12 myotubes, firefly/Renilla luciferase, luminescence (AID 1084). Particulars: higher = more signal, called active from +8 up or from −8 down.
The nature of experiment [9]: binders of probe aFST on microarray, primary screen, stem cell growth factor project, biochemical, small-molecule microarray, fluorescence 635/667 (AID 1086).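 Further: score merges 667 nm fluorescence with signal-to-noise of each printed compound spot.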 The settings on record: higher = more signal.
Experiment [10] in a line: binders of probe aHhip on microarray, primary screen, stem cell growth factor project, biochemical, small-molecule microarray, fluorescence 635/667 (AID 1087).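 Further: score merges spot fluorescence at 667nm with spot signal to noise ratio.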 Particulars: higher = more signal.
The test system of experiment [11] is PRMT1 (protein arginine N-methyltransferase 1). Nature of the experiment: PRMT1 binders on small-molecule microarrays, primary screen, biochemical, small-molecule microarray, 635 nm fluorescence (AID 1088).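 Further: binding of Prmt1 protein to compounds spotted on small-molecule microarray slides.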 Particulars: small-molecule microarray binding, higher = more signal.
The nature of experiment [12]: yeast growth modulation, basal conditions, primary screen, YJM789 clinical isolate, OD600, 24 h (AID 1089).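 Further: growth of clinical yeast isolate S. cerevisiae YJM 789 seeded 1000 cells per well; test concentration not given here.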 Particulars: S. cerevisiae YJM789 growth, higher = more signal, called active from +8 up or from −8 down.
Experiment [13] can be described thus: fission yeast growth modulation, primary screen, strain 972, OD600, 24 h, no modulator (AID 1090).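 Further: basal condition with compound alone and no growth modifier present; test concentration not given here.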 Particulars: S. pombe 972 growth, higher = more signal, called active from +8 up or from −8 down.
The nature of experiment [14]: S. cerevisiae growth modulation with rapamycin, primary screen, strain BY4716, OD600, 96 h (AID 1091). Further: test concentration not given here. Particulars: higher = more signal, called active from +8 up or from −8 down.
The target of experiment [15] is Torsin-1A-interacting protein 2 (Homo sapiens) (UniProt Q8NFQ8). Description: LULL1 binders on small-molecule microarray, primary screen, cell lysate, human LULL1 lysate, 635/667 nm fluorescence (AID 1092).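 Further: probe is lysate of COS7 cells overexpressing human LULL1; score merges per-feature 667 nm fluorescence with signal-to-noise.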 Particulars: hLULL1 lysate binding, 635 nm fluorescence, higher = more signal.
A short description of experiment [16]: E. coli growth modulation, two-sided OD650, primary screen, E. coli filamentation project, strain DRC41, 24 h (AID 1093).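 Further: MC1000 strain lacking acrAB efflux and sulA so SOS filamentation is blocked; test concentration not given here.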 The settings on record: OD650, 24 h, higher = more signal, called active from +8 up or from −8 down.
Experiment [17] is described as follows: small-molecule microarray binders of probe aLefty2, primary screen, biochemical, biotinylated probe, 635/667 nm fluorescence (AID 1094).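 Further: score merges spot fluorescence near 667 nm with spot signal-to-noise ratio.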 The settings on record: higher = more signal.
Experiment [18] has as its system Noggin (protein binding on small-molecule microarray). Nature of the experiment: Noggin binders on small-molecule microarray, primary screen, biochemical, 635/667 nm fluorescence (AID 1095).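 Further: score merges 667 nm feature fluorescence with signal to noise over triplicate slides.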 The settings on record: 635 nm fluorescence, higher = more signal.
Experiment [19] has as its target Neurogenic locus notch homolog protein 3 (Homo sapiens) (UniProt Q9UM47). Description: NOTCH3 binders on small-molecule microarray, primary screen, biochemical, 635/667 nm fluorescence (AID 1096). The settings on record: NOTCH3 binding, 635 nm fluorescence, higher = more signal.
A short description of experiment [20]: small-molecule microarray binders of probe aEGFR, primary screen, biochemical, biotinylated probe, 635/667 nm fluorescence (AID 1097).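 Further: probe is a biotinylated anti-EGFR antibody binding compounds printed on slides; score combines fluorescence near 667 nm and signal to noise of each spot.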 Particulars: higher = more signal.

Activity calls are given as the source filed them.

Torsin-1A-interacting protein 2 (Homo sapiens), sequence (Q8NFQ8 whole entry, looked up): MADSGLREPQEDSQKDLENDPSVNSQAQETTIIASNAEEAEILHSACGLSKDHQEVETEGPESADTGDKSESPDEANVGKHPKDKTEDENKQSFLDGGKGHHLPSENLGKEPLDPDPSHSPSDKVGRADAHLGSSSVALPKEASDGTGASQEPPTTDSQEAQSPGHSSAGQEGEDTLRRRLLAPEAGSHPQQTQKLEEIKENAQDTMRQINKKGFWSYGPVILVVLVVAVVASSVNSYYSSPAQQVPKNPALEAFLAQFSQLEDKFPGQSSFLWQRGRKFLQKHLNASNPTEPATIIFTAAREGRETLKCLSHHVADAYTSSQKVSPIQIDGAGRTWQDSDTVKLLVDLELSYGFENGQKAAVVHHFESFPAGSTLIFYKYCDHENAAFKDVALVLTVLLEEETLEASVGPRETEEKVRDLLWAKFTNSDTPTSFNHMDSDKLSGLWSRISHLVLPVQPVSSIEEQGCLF
Pro-neuregulin-1, membrane-bound isoform (Homo sapiens), sequence (Q02297 whole entry, looked up, the tested form may be a part, canonical isoform): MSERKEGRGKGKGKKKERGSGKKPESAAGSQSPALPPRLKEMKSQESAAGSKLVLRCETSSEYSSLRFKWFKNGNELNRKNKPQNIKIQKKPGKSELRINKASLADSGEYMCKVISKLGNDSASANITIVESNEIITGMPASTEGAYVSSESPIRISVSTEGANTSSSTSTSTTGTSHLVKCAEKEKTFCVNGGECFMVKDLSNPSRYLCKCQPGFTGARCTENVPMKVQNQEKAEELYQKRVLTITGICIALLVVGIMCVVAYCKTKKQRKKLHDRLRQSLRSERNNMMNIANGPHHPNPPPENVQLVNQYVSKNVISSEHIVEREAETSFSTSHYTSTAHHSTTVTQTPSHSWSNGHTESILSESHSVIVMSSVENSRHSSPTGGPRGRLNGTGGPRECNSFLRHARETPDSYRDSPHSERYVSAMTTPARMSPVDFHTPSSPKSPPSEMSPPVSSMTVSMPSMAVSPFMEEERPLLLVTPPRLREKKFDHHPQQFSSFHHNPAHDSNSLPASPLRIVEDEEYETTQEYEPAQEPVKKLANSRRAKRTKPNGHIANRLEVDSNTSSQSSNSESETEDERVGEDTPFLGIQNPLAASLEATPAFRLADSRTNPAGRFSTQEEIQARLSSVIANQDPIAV
Neurogenic locus notch homolog protein 2 (Homo sapiens), sequence (Q04721 whole entry, looked up, canonical isoform): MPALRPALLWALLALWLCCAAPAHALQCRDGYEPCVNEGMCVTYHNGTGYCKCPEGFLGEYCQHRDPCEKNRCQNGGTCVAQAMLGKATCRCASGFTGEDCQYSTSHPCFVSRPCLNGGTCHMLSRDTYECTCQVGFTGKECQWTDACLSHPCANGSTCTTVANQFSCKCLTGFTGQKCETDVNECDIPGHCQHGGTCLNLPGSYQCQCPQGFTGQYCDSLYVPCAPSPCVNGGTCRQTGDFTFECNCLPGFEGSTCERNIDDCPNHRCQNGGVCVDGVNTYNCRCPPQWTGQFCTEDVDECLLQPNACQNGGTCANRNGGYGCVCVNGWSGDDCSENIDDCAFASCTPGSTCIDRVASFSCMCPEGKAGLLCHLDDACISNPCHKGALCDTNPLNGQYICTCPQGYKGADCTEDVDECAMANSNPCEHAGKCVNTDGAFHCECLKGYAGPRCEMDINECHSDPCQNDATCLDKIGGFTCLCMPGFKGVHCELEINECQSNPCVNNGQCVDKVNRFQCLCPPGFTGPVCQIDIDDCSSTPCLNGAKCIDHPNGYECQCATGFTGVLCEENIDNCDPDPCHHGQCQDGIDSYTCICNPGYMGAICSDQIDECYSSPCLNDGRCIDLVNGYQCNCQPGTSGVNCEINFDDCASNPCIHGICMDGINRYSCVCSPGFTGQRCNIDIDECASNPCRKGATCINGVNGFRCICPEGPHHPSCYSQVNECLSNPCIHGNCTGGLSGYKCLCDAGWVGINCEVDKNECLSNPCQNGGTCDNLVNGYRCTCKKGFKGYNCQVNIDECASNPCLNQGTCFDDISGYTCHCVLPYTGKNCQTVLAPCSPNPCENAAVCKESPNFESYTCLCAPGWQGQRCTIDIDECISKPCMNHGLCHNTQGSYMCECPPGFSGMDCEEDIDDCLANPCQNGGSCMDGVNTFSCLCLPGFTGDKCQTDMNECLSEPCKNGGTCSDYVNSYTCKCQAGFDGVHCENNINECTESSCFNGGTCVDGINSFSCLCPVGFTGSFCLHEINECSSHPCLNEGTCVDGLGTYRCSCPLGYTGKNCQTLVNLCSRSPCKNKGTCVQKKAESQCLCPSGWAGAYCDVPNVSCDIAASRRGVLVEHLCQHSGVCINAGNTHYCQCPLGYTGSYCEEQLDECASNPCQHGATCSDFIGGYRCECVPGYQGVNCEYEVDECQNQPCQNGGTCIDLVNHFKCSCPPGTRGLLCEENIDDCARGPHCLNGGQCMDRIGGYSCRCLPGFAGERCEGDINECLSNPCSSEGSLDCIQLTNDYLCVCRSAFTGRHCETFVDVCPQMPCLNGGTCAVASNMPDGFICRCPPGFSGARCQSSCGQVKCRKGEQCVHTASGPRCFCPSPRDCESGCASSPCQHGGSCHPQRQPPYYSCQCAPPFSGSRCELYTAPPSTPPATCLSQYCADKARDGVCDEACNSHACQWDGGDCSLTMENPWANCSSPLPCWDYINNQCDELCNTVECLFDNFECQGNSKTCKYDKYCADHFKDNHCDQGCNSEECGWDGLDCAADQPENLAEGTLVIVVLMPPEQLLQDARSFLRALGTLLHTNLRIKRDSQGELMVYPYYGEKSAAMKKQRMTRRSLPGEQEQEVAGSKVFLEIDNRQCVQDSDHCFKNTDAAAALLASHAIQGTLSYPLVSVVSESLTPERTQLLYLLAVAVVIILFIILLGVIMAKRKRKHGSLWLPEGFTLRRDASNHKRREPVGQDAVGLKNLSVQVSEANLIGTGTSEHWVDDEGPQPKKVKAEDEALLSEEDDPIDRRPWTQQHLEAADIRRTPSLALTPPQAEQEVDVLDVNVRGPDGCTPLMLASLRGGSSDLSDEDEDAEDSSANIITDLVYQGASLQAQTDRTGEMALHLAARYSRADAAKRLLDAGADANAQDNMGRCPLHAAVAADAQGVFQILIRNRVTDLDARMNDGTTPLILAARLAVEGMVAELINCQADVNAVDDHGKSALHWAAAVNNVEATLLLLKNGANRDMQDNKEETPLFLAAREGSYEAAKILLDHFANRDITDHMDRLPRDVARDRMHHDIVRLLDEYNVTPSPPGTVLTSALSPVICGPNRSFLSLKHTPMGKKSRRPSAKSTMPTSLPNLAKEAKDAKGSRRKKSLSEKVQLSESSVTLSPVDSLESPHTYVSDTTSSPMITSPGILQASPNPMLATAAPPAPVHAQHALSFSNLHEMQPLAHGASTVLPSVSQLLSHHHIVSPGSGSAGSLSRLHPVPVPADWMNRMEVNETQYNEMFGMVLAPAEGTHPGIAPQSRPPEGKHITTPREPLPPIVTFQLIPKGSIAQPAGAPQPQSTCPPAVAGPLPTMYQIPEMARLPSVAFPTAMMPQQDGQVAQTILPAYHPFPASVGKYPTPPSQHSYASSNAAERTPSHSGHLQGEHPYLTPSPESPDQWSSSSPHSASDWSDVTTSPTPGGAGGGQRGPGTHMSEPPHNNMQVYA

For `CC1CC/C=C\[C@H]2OC34C=CCN(C(C)C)C(=O)[C@H]3N(C(CO)C(C)C)C(=O)[C@@H]4C2C(=O)O1` (stereo not given in full), the composite z-score in [1] was 1.54; in [2], -0.267; in experiment [3], -0.0985; in experiment [4], -0.365; in [5] it was -0.662; in experiment [6], -0.593. Also, the composite z-score in experiment [7] was 0.475; in [9], -0.422; in [10], -0.0994; in experiment [11], -0.825; in experiment [15], 1.55; in experiment [17] it was -0.0229. Moreover, the values for the composite z-score in [18], in [19] and in [20] were -0.684, -0.274 and -0.154, respectively. Further, the z-score was -0.416 (inactive) in experiment [8]; 0.959 (inactive) in experiment [12]; -1.84 (inactive) in experiment [13]; -0.631 (inactive) in experiment [14]; 2.14 (inactive) in [16].
Take `C=C(COC)/C(=C/C[C@H](OC(C)=O)c1cccc(OCCO)c1)c1cc(C(=O)OC)ccc1OC`: the composite z-score was -0.269 in experiment [1]; 0.952 in experiment [2]; -0.0986 in [3]; 0.318 in experiment [4]; -0.38 in experiment [5]; 0.0557 in experiment [6]. Moreover, the composite z-score in experiment [7] was 0.691; in experiment [9] it was 0.276; in [10], -0.0296; in [11], 0.905; in experiment [15], 0.574; in experiment [17], 0.0056. Besides, the values for the composite z-score in experiment [18], in experiment [19] and in experiment [20] were 1.29, 0.694 and -0.151, respectively. Moreover, the z-score in [8] was -3.63 (inactive); in experiment [12], -25.1 (active); in experiment [13], -20.5 (active); in experiment [14], -4.33 (inactive); in experiment [16], 1.57 (inactive).
For `CCOC(=O)C[C@H]1[C@H](OC(=O)c2cc3ccccc3oc2=O)[C@@H](NC(=O)c2ccccc2)c2cc(OCCCO)ccc2N1C(=O)Cc1ccc(OC)cc1`, the composite z-score in [1] was -0.297; in experiment [2], 0.682; in experiment [3] it was -0.038; in [4] it was 0.575; in [5] it was 0.81; in experiment [6], 0.147. Besides, the composite z-score was -0.1 in [7]; 0.514 in [9]; 0.0302 in experiment [10]; -0.0867 in experiment [11]; 0.239 in [15]; -0.0069 in experiment [17]. Further, the composite z-score in experiment [18] was 0.908; in [19] it was 0.665; in [20] it was -0.113. Moreover, the z-score is -0.265 (inactive) in [8]; -0.196 (inactive) in [12]; -1.08 (inactive) in experiment [13]; -0.846 (inactive) in experiment [14]; 2.9 (inactive) in experiment [16].
As for `CCOC(=O)C[C@H]1[C@H](OC(=O)c2ccc(C(=O)c3ccccc3)cc2)[C@@H](NC(=O)Cc2ccc(OC)cc2)c2cc(OCCCO)ccc2N1C(=O)Cc1ccc(OC)cc1`, the composite z-score in [1] worked out at 0.0476; in experiment [2], 0.346; in [3], 0.007; in experiment [4], 0.35; in experiment [5], 0.903; in experiment [6], 0.752. For the same molecule, the composite z-score is 0.668 in [7]; 0.971 in experiment [9]; -0.132 in experiment [10]; 1.21 in experiment [11]; 1.66 in experiment [15]; 0.0673 in experiment [17]. The composite z-score in [18] is 0.22; in [19], 1.13; in [20] it was -0.0131. The z-score in experiment [8] was -1.22 (inactive); in experiment [12] it was -0.574 (inactive); in [13], -1.42 (inactive); in experiment [14], -0.914 (inactive); in [16], 1.78 (inactive).
As to `Cc1ccc(S[C@]2(C(=O)NCCN3CCOCC3)CC(=O)N(Cc3cc(C(F)(F)F)cc(C(F)(F)F)c3)[C@@H]2c2ccc(CO)cc2)cc1`, the composite z-score in [1] is 0.62; in experiment [2], -0.439; in experiment [3], -0.15; in [4] it was -1.35; in [5], -1.26; in experiment [6], 1.04. The composite z-score in [7] was -0.382; in [9], -0.341; in experiment [10], -0.0632; in experiment [11], 1.24; in experiment [15], 1.47; in experiment [17] it was -0.136. Further, the composite z-score was -0.984 in [18], -0.54 in [19] and -0.252 in experiment [20]. Moreover, the z-score in [8] was -1.67 (inactive); in [12], -1.03 (inactive); in [13], -3.43 (inactive); in experiment [14], -2.07 (inactive); in [16] it was 0.611 (inactive).
Take `C=C(CCCC)/C(=C/C[C@H](OC(=O)c1ccncc1)c1ccc(CO)o1)c1cnc2ccccc2c1`: the composite z-score in experiment [1] is -0.408; in experiment [2] it was 0.536; in [3] it was -0.0332; in experiment [4], 0.941; in [5], 1.41; in experiment [6], -0.185. The composite z-score in experiment [7] is 1.04; in experiment [9] it was 0.761; in experiment [10], 0.265; in experiment [11] it was 1.56; in [15], 1.89; in [17] it was -0.0102. Besides, the composite z-score in [18] amounted to 1.19; in [19] it was 1.09; in [20], 0.0221. The z-score in [8] is -0.587 (inactive); in experiment [12], 3.23 (inactive); in experiment [13], -1.99 (inactive); in experiment [14], -0.516 (inactive); in [16], 0.74 (inactive).
